# Measured values from PubChem BioAssay (NCATS).
# Records with an inconclusive call do not appear. More than one record can exist for a structure, and the calls need not agree. Calls of active or inactive are those of the source. The call rests on the fitted dose curve; in most records, active means well fitted inhibition curve with a large enough effect; inconclusive means small, poorly fitted or top-dose-only effect; inactive means no such curve, though single readings can be large or run the other way.
# Target: M-phase phosphoprotein 8 (Homo sapiens) (UniProt Q99549)
# Test: qHTS Validation Assay for Inhibitors for MPP8 Chromodomain Interactions with Methylated Histone Tails (AID 488949); further: nearly all actives have a fitted effect of over 55% in size;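 on activity change, negative = inhibition: AlphaScreen signal from MPP8 chromodomain bound to biotinylated H3K9me3 peptide; top concentration of the series differs between compounds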
# Details: AlphaScreen MPP8 binding to H3K9me3 peptide; series mostly up to 57.1 µM; activity change, negative = inhibition: at the top concentration
# How it was run: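 AlphaScreen read-out: streptavidin donor and nickel chelate acceptor beads (final 10 ug/mL), 30 min in the dark at RT. Complex of 50 nM MPP8 and 50 nM b-H3(1-18)K9me3 peptide had been exposed to compounds for 30 min beforehand.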
# On the % scale 0 is the no-effect control and ±100 the full control effect; potency means the concentration at half of the fitted maximal effect.
# M-phase phosphoprotein 8 (Homo sapiens), sequence (Q99549 whole entry, looked up): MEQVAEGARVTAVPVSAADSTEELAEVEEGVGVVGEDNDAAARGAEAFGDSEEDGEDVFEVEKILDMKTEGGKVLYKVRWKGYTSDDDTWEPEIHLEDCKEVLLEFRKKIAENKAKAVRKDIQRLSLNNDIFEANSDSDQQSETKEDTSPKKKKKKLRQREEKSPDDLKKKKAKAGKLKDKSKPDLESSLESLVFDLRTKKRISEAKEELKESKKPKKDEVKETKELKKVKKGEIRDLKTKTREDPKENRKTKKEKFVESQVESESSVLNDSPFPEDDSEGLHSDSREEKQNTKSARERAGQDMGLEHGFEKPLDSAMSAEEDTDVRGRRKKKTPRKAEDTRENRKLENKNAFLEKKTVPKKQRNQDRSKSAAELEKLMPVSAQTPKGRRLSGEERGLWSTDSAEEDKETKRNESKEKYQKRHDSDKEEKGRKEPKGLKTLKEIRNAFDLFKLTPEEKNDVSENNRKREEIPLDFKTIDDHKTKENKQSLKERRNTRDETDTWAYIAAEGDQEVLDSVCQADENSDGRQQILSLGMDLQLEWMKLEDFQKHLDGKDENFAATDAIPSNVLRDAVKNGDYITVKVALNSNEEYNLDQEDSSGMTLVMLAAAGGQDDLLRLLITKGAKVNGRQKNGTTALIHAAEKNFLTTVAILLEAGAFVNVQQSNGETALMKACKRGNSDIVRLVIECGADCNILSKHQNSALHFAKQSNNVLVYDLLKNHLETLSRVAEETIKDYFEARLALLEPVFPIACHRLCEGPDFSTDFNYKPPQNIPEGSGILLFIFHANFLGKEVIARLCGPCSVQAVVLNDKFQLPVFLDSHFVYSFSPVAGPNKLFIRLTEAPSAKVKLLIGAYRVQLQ
SMILES,"activity change, negative = inhibition",Potency
NC(=S)c1ccc[n+]([C@@H]2O[C@@H](COP(=O)([O-])OP(=O)(O)OC[C@H]3O[C@@H](n4cnc5c(N)ncnc54)[C@H](OP(=O)(O)O)[C@@H]3O)C(O)C2O)c1 (stereo partly drawn),-5.42% (inactive),
NC(N)=NC(=O)c1nc(Cl)c(N2CCCCCC2)nc1N,,44.7 µM (active) and inactive
CCCn1c(=O)c2[nH]c(-c3ccc(OCC(=O)NCCN)cc3)nc2n(CCC)c1=O,,inactive
Oc1cc2c(cc1O)CN(C(=S)NCCc1ccc(Cl)cc1)CCC2,,39.8 µM (active) and inactive
O=C(O)c1cc(=O)c2ccccc2[nH]1,,inactive
CC(C)ON([C@@H](C(=O)NO)C(C)C)S(=O)(=O)c1ccc(-c2ccccc2)cc1,2.95% (inactive),
NC(=O)C1=CN(C2OC(COP(=O)(O)OP(=O)(O)OC[C@H]3O[C@@H](n4cnc5c(N)ncnc54)[C@H](OP(=O)(O)O)[C@@H]3O)C(O)C2O)C=CC1 (stereo partly drawn),-5.76% (inactive),
CNC(=O)[C@H]1O[C@@H](n2cnc3c(NCc4ccc(N)cc4)ncnc32)[C@H](O)[C@@H]1O,-5.95% (inactive),
COc1ccc2c(c1)CCC1C2CC[C@@]2(C)C1CC[C@@H]2NCCCCCCN1C(=O)CCC1=O (stereo partly drawn),15% (inactive),
C[C@@H](NC(=O)/C(C#N)=C/c1ccc(O)c(O)c1)c1ccccc1,,10 µM (active)
CCc1c(C(=O)NCCc2ccc(N3CCCCC3)cc2)[nH]c2ccc(Cl)cc12,0.852% (inactive),
O=c1[nH]c2cc([N+](=O)[O-])c([N+](=O)[O-])cc2[nH]c1=O,-0.61% (inactive),
NC(=S)NCCC[C@H](N)C(=O)O,-4.96% (inactive),
Oc1cc(O)cc(/C=C/c2ccc(O)c(O)c2)c1,,39.8 µM (active)
O=C(/C=C/c1ccc(O)cc1)c1ccc(O)cc1O,1.55% (inactive),
N#C/C(=C\c1ccc(-c2cc(Cl)ccc2Cl)o1)C(=O)Nc1cccc2ncccc12,-1.09% (inactive),

# Target: Chromobox protein homolog 1 (Homo sapiens) (UniProt P83916)
# Test: qHTS Validation Assay for Inhibitors of HP1-beta Chromodomain Interactions with Methylated Histone Tails (AID 488953); further: nearly all actives have a fitted effect of over 50% in size;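 on activity change, negative = inhibition: loss of AlphaScreen luminescence from HP1-beta binding biotinylated H3K9me3 peptide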
# Details: HP1-beta chromodomain / methylated histone peptide binding assay; series mostly up to 114 µM; activity change, negative = inhibition: at the top concentration
# How it was run: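 Disruption of preformed HP1-beta:H3K9me3 peptide complexes (both 50 nM, PBS pH 7.4 with 0.01% Tween-20) is measured by AlphaScreen after 30 min compound exposure at room temperature, using streptavidin donor and nickel chelate acceptor beads at 10 ug/mL final.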
# Chromobox protein homolog 1 (Homo sapiens), sequence (P83916 whole entry, looked up): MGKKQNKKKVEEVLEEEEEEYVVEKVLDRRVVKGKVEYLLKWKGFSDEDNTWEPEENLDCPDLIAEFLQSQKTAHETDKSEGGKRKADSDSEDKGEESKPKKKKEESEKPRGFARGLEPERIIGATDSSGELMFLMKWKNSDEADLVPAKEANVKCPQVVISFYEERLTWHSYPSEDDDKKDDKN
SMILES,Potency,"activity change, negative = inhibition"
OC[C@H]1O[C@@H](n2cnc3c(Nc4ccccc4)ncnc32)[C@H](O)[C@@H]1O,0.006 µM (active),
CC[C@@H](C)[C@H]1O[C@]2(CC[C@H]1C)C[C@@H]1C[C@@H](CC=C(C)[C@@H](O[C@H]3C[C@H](OC)[C@@H](O[C@H]4C[C@H](OC)[C@@H](O)[C@H](C)O4)[C@H](C)O3)[C@@H](C)C=CC=C3CO[C@@H]4[C@H](O)C(C)=C[C@@H](C(=O)O1)[C@]34O)O2,,-10.8% (inactive)
Nc1nc(SCc2ccc([N+](=O)[O-])cc2)c2ncn([C@@H]3O[C@H](CO)[C@@H](O)[C@H]3O)c2n1,,-8.35% (inactive)
CN(C)c1ccc(/C=C2\C(=O)Nc3ccccc32)cc1,28.2 µM (active),
C=C[C@H]1CN2CC[C@@H]1C[C@@H]2[C@@H](O)c1ccnc2ccc(OC)cc12,,2.32% (inactive)
CN=c1nc(-c2ccccc2)n(-c2ccccc2)s1,12.6 µM (active),
COc1cccc(C(=O)NCCN2CCN(c3ccc(Cl)cc3)CC2)c1,,2.22% (inactive)
CO/N=C(\C(=O)N[C@@H]1C(=O)N2C(C(=O)O)=C(COC(C)=O)CS[C@H]12)c1csc(N)n1,50.1 µM (active),
N.N.N.N.N.N.N.N.N.N.N.N.N.N.O.O.[Ru+4].[Ru+5].[Ru+5],4.47 µM (active),
NC(=S)c1ccc[n+]([C@@H]2O[C@@H](COP(=O)([O-])OP(=O)(O)OC[C@H]3O[C@@H](n4cnc5c(N)ncnc54)[C@H](OP(=O)(O)O)[C@@H]3O)C(O)C2O)c1 (stereo partly drawn),89.1 µM (active),
CCC1C(=O)OCC1Cc1cncn1C (stereo not drawn),inactive,
Oc1cc2c(cc1O)CN(C(=S)NCCc1ccc(Cl)cc1)CCC2,44.7 µM (active),
O=C(O)c1cc(=O)c2ccccc2[nH]1,0.0474 µM (active),
O=C1NC(=O)/C(=C/c2ccc(-c3ccc(F)cc3O)o2)S1,39.8 µM (active),
N#C/C(=C\c1ccc(O)c(O)c1)C(=O)NCc1ccccc1,10 µM (active),
NC(=O)C1=CN(C2OC(COP(=O)(O)OP(=O)(O)OC[C@H]3O[C@@H](n4cnc5c(N)ncnc54)[C@H](OP(=O)(O)O)[C@@H]3O)C(O)C2O)C=CC1 (stereo partly drawn),0.0053 µM (active),
CNC(=O)[C@H]1O[C@@H](n2cnc3c(NCc4ccc(N)cc4)ncnc32)[C@H](O)[C@@H]1O,,14.4% (inactive)
COc1ccc2c(c1)CCC1C2CC[C@@]2(C)C1CC[C@@H]2NCCCCCCN1C(=O)CCC1=O (stereo partly drawn),,-11.9% (inactive)
C[C@@H](NC(=O)/C(C#N)=C/c1ccc(O)c(O)c1)c1ccccc1,8.91 µM (active),
CCc1c(C(=O)NCCc2ccc(N3CCCCC3)cc2)[nH]c2ccc(Cl)cc12,20 µM (active),
C[N+]1(C)CCC(OC(=O)C(c2ccccc2)c2ccccc2)CC1,,3.49% (inactive)
O=c1[nH]c2cc([N+](=O)[O-])c([N+](=O)[O-])cc2[nH]c1=O,,-11.5% (inactive)
NC(=S)NCCC[C@H](N)C(=O)O,10 µM (active),
Oc1cc(O)cc(/C=C/c2ccc(O)c(O)c2)c1,44.7 µM (active),
CN1C2CC(OC(=O)[C@H](CO)c3ccccc3)CC1C1OC12 (stereo partly drawn),,0.573% (inactive)
CC(C)CC(NP(=O)(O)O[C@@H]1O[C@@H](C)[C@H](O)[C@@H](O)[C@H]1O)C(=O)NC(Cc1c[nH]c2ccccc12)C(=O)O (stereo partly drawn),,-6.67% (inactive)
N#C/C(=C\c1ccc(-c2cc(Cl)ccc2Cl)o1)C(=O)Nc1cccc2ncccc12,,-7.8% (inactive)
